# According to PubChem BioAssay (NCATS):
# Records with an inconclusive call do not appear. A call without a number means that no potency is given here. The source made the active and inactive calls. Calls follow the shape of the dose curve; as a rule, active = well fitted inhibition curve with a large enough effect; inconclusive = small, poorly fitted or top-dose-only effect; inactive = flat fitted curve, though single readings scatter.
# Biological target: Calcium and integrin-binding protein 1 (Homo sapiens) (UniProt Q99828)
# Assay: Primary qHTS for Identification of Calcium Integrin Binding Protein 1 (CIB1) Competitor (AID 1508620); also: top concentration of the series differs between compounds
# Conditions: CIB1-GST / FITC-alphaIIb peptide fluorescence polarization; series mostly up to 114 µM
# Outline: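 Fluorescence polarization competition: GST-tagged CIB1 (1 uM final) preincubated with compound 15 min at room temperature, then FITC-labelled alphaIIb peptide (100 nM final) added. After 15 min at room temperature, polarization read at Ex 480/Em 540.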
# Calcium and integrin-binding protein 1 (Homo sapiens), sequence (Q99828 whole entry, looked up): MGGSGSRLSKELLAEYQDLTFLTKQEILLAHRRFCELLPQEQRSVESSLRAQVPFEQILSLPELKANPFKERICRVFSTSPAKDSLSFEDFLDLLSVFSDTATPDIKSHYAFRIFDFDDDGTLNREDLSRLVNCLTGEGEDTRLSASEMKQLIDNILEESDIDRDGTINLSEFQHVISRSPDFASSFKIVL
row,Compound,Potency
1,C=C1C(=O)OC2C1CCC1(C)C(O)CC=C(C)C21 (centres undefined),inactive
2,C=C1C(=O)OC2/C=C(\CO)CC/C=C(\C=O)C(OC)C(OC(=O)C(C)CC)C12 (centres undefined),inactive
3,Cc1ccc(C(C)C)c(O[C@@H]2O[C@H](CO)[C@@H](O)[C@H](O)[C@H]2O)c1,inactive
4,CC(C)(CO)c1cc2cc(NC(=O)C3(c4ccc5c(c4)OC(F)(F)O5)CC3)c(F)cc2n1CC(O)CO (centres undefined),inactive
5,C/C=C/C=C/C=C/C(=O)O[C@@H]1C=C2COC(=O)[C@]2(O)[C@@]2(C)CCCC(C)(C)[C@H]12,inactive
6,C/C=C\NC(=O)C1NC(=O)C(CC(N)=O)NC(=O)C(NC(=O)C(=O)C(C)CC)Cc2ccc(O)c(c2)-c2cccc3c2NC(=O)C3(O)C1O (centres undefined),inactive
7,CC(NCCCc1cccc(C(F)(F)F)c1)c1cccc2ccccc12 (centres undefined),inactive
8,CC(C)c1c(O)ccc2c1CC[C@H]1C(C)(C)CCC[C@]21C,inactive
9,O=C(c1c(F)ccc(NS(=O)(=O)N2CC[C@@H](F)C2)c1F)c1c[nH]c2ncc(-c3cnc(C4CC4)nc3)cc12,inactive
10,C/C=C(\C)C(=O)OC1C[C@@]2(COC(C)=O)O[C@H]2/C=C\[C@@]2(C)O[C@@H]2[C@H]2OC(=O)C(COC(C)=O)=C12 (some centres undefined),inactive
11,COc1c2c(nc3occc13)C(CC=C(C)C)(OC)C(O)CC2 (centres undefined),inactive
12,C=C1CC[C@@H](O)[C@]2(C)CC[C@H]3C(=C)C(=O)O[C@@H]3[C@@H]12,inactive
13,Cc1c[nH]c2ncnc(N3CCC(CN)(C(=O)Nc4cccc(OC(=O)N(C)C)c4)CC3)c12,inactive
14,Cc1cc(-c2nc3cc(F)ccc3s2)ccc1NC(=O)[C@@H](N)CCCCN,inactive
15,O=C(O)c1cccc(-c2ccc(-c3cn(C(=O)N4CCCCC4Cc4ccccc4)nn3)cc2)c1 (centres undefined),inactive
16,Cc1ccc(C)c(-c2cc(C(F)(F)F)nn2-c2ccc(S(N)(=O)=O)cc2)c1,inactive
17,COc1cc(S(C)(=O)=O)ccc1Nc1nc2ccc(-c3ccc(NC(=O)[C@H](C)c4ccc(F)cc4)cc3)cn2n1,inactive
18,C=C1C(=O)O[C@@H]2C[C@]3(C)[C@@H](CCC(C)O)[C@@H]3C[C@H]12 (some centres undefined),inactive
19,COc1cc(C(N)=O)nc(-c2ccccn2)c1O,inactive
20,COc1ccc2cc3c(NC(=O)c4ccco4)nn(C)c3nc2c1,inactive

row,Compound,Potency
1,C/C1=C/CCC2=CC(OC2=O)C(C)(C)/C=C/C1=O (centres undefined),inactive
2,COc1ccc(CN2CCN(CCCSc3cc(C(C)(C)C)c(O)c(C(C)(C)C)c3)CC2)c(OC)c1OC,inactive
3,COc1cccc(-c2cc(F)ccc2C2Cc3nc(N)nc(C)c3C(=O)N2)n1 (centres undefined),inactive
4,COc1cc2c(cc1OC)CN(C(=O)/C=C/c1c(-c3ccccc3)n(C)c3ncccc13)CC2,inactive
5,C#CCCCn1cc(-c2cccc3c2N[C@H](C)CC(=O)N3)cn1,inactive
6,CN1CC[C@@H](c2c(O)cc(O)c3c(=O)cc(-c4ccc(C(F)(F)F)cc4Cl)oc23)[C@@H]1CO,inactive
7,C=C[C@@]12COC(=O)C(=C)[C@@H]1[C@@H](O)[C@H](C(=C)C(=O)OC)[C@@H](O)C2,inactive
8,O=[N+]([O-])c1ccc(Oc2ccc3c(c2)CCC(c2ccccc2)O3)nc1 (centres undefined),inactive
9,CC[C@@H]1C[C@]1(NC(=O)[C@@H]1C[C@@H]2CN1C(=O)[C@H](C(C)(C)C)NC(=O)OCC(C)(C)CCCCc1cccc3c1CN(C3)C(=O)O2)C(=O)NS(=O)(=O)C1CC1,inactive
10,COC1=CC(=O)C[C@@H](C)[C@@]12Oc1c(Cl)c(OC)cc(OC)c1C2=O,inactive
11,CC(C)(O)c1ccc2c(c1)ncn2-c1cccc(-c2ccccc2C#N)c1,inactive
12,COc1ccccc1C(=O)Nc1cc2c(cc1N1CCCC1)n(C)c(=O)n2C,inactive
13,COc1cc(N2CCC(N3CCN(C)CC3)CC2)ccc1Nc1ncc(Cl)c(Nc2ccccc2P(C)(C)=O)n1,inactive
14,Clc1ncoc1-c1c[nH]c2ccccc12,inactive
15,CCN(Cc1ccccc1)C(=O)Cn1c(=O)n(C)c2cnc(-c3ccccc3)nc21,inactive
16,COC1CC(=O)C23C(=O)NC(CC(C)C)C2C(C)C(C)=CC3/C=C(\C)CCCC1O (centres undefined),inactive
17,C=C1C(=O)O[C@@H]2C3C(=C(C)[C@@H](O)[C@@H](OC(=O)/C(=C/C)COC(C)=O)[C@@H]12)C(=O)[C@H]1O[C@@]31C (some centres undefined),inactive
18,CN(C)C(CCOc1cccc2ccccc12)c1ccccc1 (centres undefined),inactive
19,CCN(CC)CCCCCCNc1cc(OC)cc2c(C)ccnc12,inactive
